Measured values taken from PubChem BioAssay (Tox21).
Inconclusive results are not listed. Activity calls are given as the source filed them. Calls follow the shape of the dose curve; as a rule, active = well fitted activation curve with a large enough effect in the repeat runs; inconclusive = weak or mixed curves; inactive = flat fitted curve, though single readings scatter.

Assay: Caspase-3/7 induction in HepG2 cells by small molecules, qHTS assay (AID 1346978); also: nearly all actives have a fitted effect of over 15% in size
Conditions: HepG2 caspase-3/7 activation, Caspase-Glo luminescence, 17 h; series mostly up to 92.4 µM; caspase activation: at the top concentration
In short: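 Wild-type HepG2 cells (2,000/well) were settled 5 h at 37 C, 5% CO2, then exposed to compounds in DMSO for 17 h. Caspase-3/7 activity was read by luminescence 30 min after adding Caspase-Glo 3/7 reagent at room temperature.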
% is scaled to controls: 0 for no effect and ±100 for the full control effect; potency is read from the fitted curve at half-maximal effect.

SMILES	caspase activation	Potency
Nc1cc(Cl)c([N+](=O)[O-])cc1O	-3.99% (inactive)	–
CCC1(c2cnc[nH]2)Cc2ccccc2C1	0.269% [at 42.5 µM] (inactive)	–
C1CC(COCC2CO2)CCC1COCC1CO1 (centres undefined)	-0.286% (inactive)	–
C=CC(C)C#N (centres undefined)	1.33% (inactive)	–
O=C1C=CC(=O)N1c1ccccc1	-12.7% (inactive)	–
CC(C)N=C(N)/N=C(\N)Nc1ccc(Cl)cc1	0.704% [at 42.5 µM] (inactive)	–
Clc1ccccc1CN1CCc2sccc2C1	0.224% [at 42.5 µM] (inactive)	–
CCCCOC(=O)C(C)CC (centres undefined)	-1.36% (inactive)	–
CC1CCCCN1CCCOC(=O)c1ccc(OC2CCCCC2)cc1 (centres undefined)	-3.2% [at 42.5 µM] (inactive)	–
CCC(C)c1cc([N+](=O)[O-])cc([N+](=O)[O-])c1OC(=O)OC(C)C (centres undefined)	-5.55% (inactive)	–
COc1cccc(CCc2ccccc2OCC(CN(C)C)OC(=O)CCC(=O)O)c1 (centres undefined)	5.09% [at 42.5 µM] (inactive)	–
O=C1c2c(O)ccc([N+](=O)[O-])c2C(=O)c2c([N+](=O)[O-])ccc(O)c21	-15.4% (inactive)	–
CC(CN(C)C)CN1c2ccccc2CCc2ccccc21 (centres undefined)	3.43% [at 42.5 µM] (inactive)	–
C=C(c1ccc(C(=O)O)cc1)c1cc2c(cc1C)C(C)(C)CCC2(C)C	–	68.6 µM (active)
C[C@H]1O[C@@H](O[C@H]2[C@@H](O)C[C@H](O[C@H]3[C@@H](O)C[C@H](O[C@H]4CC[C@@]5(C)[C@H](CC[C@@H]6[C@@H]5C[C@@H](O)[C@]5(C)[C@@H](C7=CC(=O)OC7)CC[C@]65O)C4)O[C@@H]3C)O[C@@H]2C)C[C@H](O)[C@@H]1O	–	inactive
C=CC(=C)CCC=C(C)C	0.391% (inactive)	–
Oc1ccc(-c2ccc(O)cc2)cc1	-2.93% (inactive)	–
CCN(CC)c1ccc(N)cc1	-11.8% (inactive)	–
O=C(O)CCn1c2c(c3ccccc31)C[C@H](NS(=O)(=O)c1ccc(F)cc1)CC2	0.507% [at 42.5 µM] (inactive)	–
